According to PubChem BioAssay (Tox21):
Records with an inconclusive call do not appear. The source made the active and inactive calls. Calls come from the whole dose curve; as a rule, active = well fitted inhibition curve with a large enough effect in the signal ratio in the repeat runs (not every such curve was filed as active); inconclusive = weak or mixed curves, or effect the other way; inactive = no such curve, though single readings can be large or run the other way; the % refers to the signal ratio. Where a SMILES comes first, the peptide text is derived from it.

What follows are molecules tested against Vitamin D3 receptor (Homo sapiens) (UniProt P11473) (assay: qHTS assay to identify small molecule antagonists of the vitamin D receptor (VDR) signaling pathway (AID 743223)). Conditions: VDR-UAS-bla HEK293T, beta-lactamase FRET ratio, 16 h; series mostly up to 61 µM.
Vitamin D3 receptor (Homo sapiens), sequence (P11473 whole entry, looked up): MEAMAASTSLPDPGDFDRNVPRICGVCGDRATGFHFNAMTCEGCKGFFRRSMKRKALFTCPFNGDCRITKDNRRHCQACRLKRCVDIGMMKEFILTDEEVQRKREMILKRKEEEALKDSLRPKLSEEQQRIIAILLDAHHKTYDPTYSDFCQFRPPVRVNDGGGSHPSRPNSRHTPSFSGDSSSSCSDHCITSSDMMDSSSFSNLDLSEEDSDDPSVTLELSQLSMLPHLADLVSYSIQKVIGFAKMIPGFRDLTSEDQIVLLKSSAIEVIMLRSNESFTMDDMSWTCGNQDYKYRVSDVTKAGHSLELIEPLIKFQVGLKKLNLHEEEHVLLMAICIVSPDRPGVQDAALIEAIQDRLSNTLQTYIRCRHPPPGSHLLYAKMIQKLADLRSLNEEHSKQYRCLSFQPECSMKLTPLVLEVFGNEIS
Text: U.S. Tox21 Program National Center for Advancing Translational Sciences [NCATS] NIH Chemical Genomics Center [NCGC] U.S. Environmental Protection Agency [EPA] National Institutes of Environmental Health Sciences [NIEHS] National Toxicology Program [NTP] U.S. Food and Drug Administration [FDA] Tox21 Assay Overview: The vitamin D receptor (VDR), a member of nuclear hormone receptor superfamily, plays a critical role in calcium homeostasis and bone metabolism. It is also involved in cell differentiation and growth, and thrombogenicity.
Tox21 Assay Protocol Summary: VDR-bla cells were dispensed at 2,000 cells/5 uL of assay medium per well into black wall/clear-bottom 1536-well plates using a Multidrop Combi (Thermo Fisher Scientific, Waltham, MA) dispenser. After the assay plates were incubated at a 37C and 5% CO2 for 4 h, 23 nL of compounds dissolved in DMSO, positive controls or DMSO only was transferred to the assay plate by a Pintool station (Kalypsys, San Diego, CA), followed by addition of 1 uL of 1alpha, 25-Dihydroxy Vitamin D3 (3 nM, final concentration in the wells) using a Bioraptr Flying Reagent Dispenser (FRD) workstation (Beckman Coulter, Indianapolis, IN). The plates were incubated at 37C and 5% CO2 for 16 h, and then 1 uL of LiveBLAzerTM B/G FRET substrate was added using a Bioraptr FRD. The plates were incubated at room temperature for 2 h and fluorescence intensity was measured by an Envision plate reader (PerkinElmer, Shelton, CT).

Row | SMILES | outcome
1 | Cn1c(=O)c2c(ncn2CCO)n(C)c1=O | inactive
2 | CC1CC(=O)CC(C)(C)C1 (stereo not given) | inactive
3 | CC(C)NC(=O)c1ccc(C=O)cc1 | inactive
4 | Cc1ncc([N+](=O)[O-])n1CC(C)O (stereo not given) | inactive
5 | CCO | inactive
6 | CCCC(CC)c1ccccc1 (stereo not given) | inactive
7 | CC(N)CCCC(C)(C)O (stereo not given) | inactive
8 | ONc1ccccc1 | inactive
9 | CCCCOC(=O)[C@H](C)O | inactive
10 | c1ccc(B(c2ccccc2)c2ccccc2)cc1 | inactive
11 | CC1(C)O[C@H]2CC(=O)OC[C@]23[C@H]2CC[C@@]4(C)[C@H](c5ccoc5)OC(=O)[C@H]5O[C@]54[C@]2(C)C(=O)C[C@@H]13 | inactive
12 | CC1=C(C(=O)O)N2C(=O)[C@@H](NC(=O)[C@H](N)c3ccccc3)[C@H]2SC1 | inactive
13 | Cc1ccc2c(c1)C(=O)c1ccccc1C2=O | inactive
14 | CCCCCC(C)O (stereo not given) | inactive
15 | C=CCSSCCC | inactive
16 | N[C@@H](CSCCCO)C(=O)O | inactive
17 | COc1cc(/C=C/C(N)=O)cc(OC)c1OC | inactive
18 | Cn1nnc2c(C(N)=O)ncn2c1=O | inactive
19 | CC(C)(C)NC[C@H](O)COc1cccc2c1CCCC2=O | inactive
20 | CCCCCCC1(C)CCC(=O)O1 (stereo not given) | inactive

Row | SMILES | outcome
21 | c1ccc(-c2nn[nH]n2)cc1 | inactive
22 | CCC(=O)Oc1ccc2c(c1)CC[C@@H]1[C@@H]2CC[C@@]2(C)[C@H]1C[C@@H](OC(=O)CC)[C@@H]2OC(=O)CC | inactive
23 | COC(C)(OC)OC | inactive
24 | Nc1nnnn1-c1ccccc1 | inactive
25 | C/C(=C1\CCOC(=O)S1)N(C=O)Cc1cnc(C)nc1N | inactive
26 | C=CCCCCCCCCC(=O)OCCCC | inactive
27 | CC(C)Cn1cnc2c1c(=O)n(C)c(=O)n2C | inactive
28 | CC(=O)N[C@@H](CO)C(=O)N[C@@H](CC(=O)O)C(=O)N[C@@H](CCCCN)C(=O)N1CCC[C@H]1C(=O)O (Ac-SDKP-OH) | inactive
29 | CC(=O)C(C)O (stereo not given) | inactive
30 | CC1c2ccccc2CN1NC(=O)c1ccc(Cl)c(S(N)(=O)=O)c1 (stereo not given) | inactive
31 | NCc1ccc(S(N)(=O)=O)cc1 | inactive
32 | Cc1ccc(C)c([N+](=O)[O-])c1 | inactive
33 | CCCCCCCCCOC(=O)c1ccccc1C(=O)OCCCCCCCCC | inactive
34 | C[C@H]1[C@@H](c2ccccc2)NC(=O)N1C | inactive
35 | COC(=O)c1cc(Cl)cc(Cl)c1 | inactive
36 | CCOc1ccccc1OCC1CNCCO1 (stereo not given) | inactive
37 | CCOc1cccc(N)c1 | inactive
38 | CC(=O)OC1CCCCC1C(C)(C)C (stereo not given) | inactive
39 | CC(C)OC(=O)CCC(=O)OC(C)C | inactive
40 | O=C(O)CNC(=O)CNC(=O)CNC(=O)CSC(=O)c1ccccc1 | inactive
